The text below walks through data of PubChem BioAssay (NCATS).

Results filed as inconclusive are left out. The source made the active and inactive calls. The call rests on the fitted dose curve; in most records, active means well fitted inhibition curve with a large enough effect; inconclusive means small, poorly fitted or top-dose-only effect; inactive means flat fitted curve, though single readings scatter.
On the % scale 0 is the no-effect control and ±100 the full control effect.

The test has as its system NIH3T3. The test is described as follows: Cytotoxic Profiling of Annotated Libraries Using Quantitative High-Throughput Screening (AID 1296008). Further: nearly all actives have a fitted effect of over 60% in size. The note with it: Five cell lines viability, CellTiter-Glo ATP luminescence, 48-72 h; max response: stronger effect = lower value. The method, boiled down:
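Cytotoxicity was measured as CellTiter-Glo ATP luminescence, read after 10 min at room temperature. Compound treatment of the cells lasted 48 or 72 hr at 37 degrees Celsius in a qHTS format.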
In general terms: Cellular ATP, detected with luciferase, serves as a proxy for viable cell number.
As for `C=C1CC[C@@H](O)[C@]2(C)CC[C@H]3C(=C)C(=O)O[C@@H]3[C@@H]12`, the max response is -16.6% (inactive).

Regarding `COC(=O)c1ccc2c(c1)[nH]c1ncnc(NCCCN3CCCCC3)c12`, the result was inactive.

`CC(C)OC(=O)N1CCC(Oc2ncnc3c2cnn3-c2ccc(S(C)(=O)=O)cc2F)CC1`: the max response was -1.21% (inactive).

Consider `C=C1C(=O)OC2C=C(C)CC/C=C(\CO)CC(O)C12` (stereo not drawn), for which the max response was -2.7% (inactive).

On to `C=C1CC[C@H]2C(=C)CC[C@H]3C(=C)C(=O)O[C@@H]3[C@@H]12`, for which the max response is -3.18% (inactive).

As to `CC1OC2OC(=O)C3(C)CC4C5(CO5)C5=CC(=O)OC(C)(C)C5=CC(=O)C4(C)C(C1=O)C23` (stereo not drawn), the max response is 1.81% (inactive).

As to `CN1CC2CN(c3ccc4oc5ccccc5c(=O)c4c3)CC2C1` (stereo not drawn), the max response was -10.4% (inactive).

As for `CN1CCN(C2=Nc3ccccc3Nc3ccc(Cl)cc32)CC1`, the max response is 2.15% (inactive).

For `COC(=O)c1ccnc(-c2cc(C(=O)Nc3ccc(C4(N)CC4)cc3)ccn2)c1`, the max response is -5.19% (inactive).

For `NC(=O)c1cccc2[nH]c(-c3ccc(C4CCCN4)cc3F)nc12` (stereo not drawn), the compound was classed as inactive.

As to `C=C1CCC2C(C)(C)CCCC2(C)C1CC/C(C)=C\CO` (stereo not drawn), the outcome was inactive.

In the case of `CCOC(=O)N1CCC(N2CCC[C@@H](NC(=O)c3ccccc3C)C2)CC1`, the call was inactive.

Take `COC1C(OC(=O)/C=C/C=C/C=C/C=C/C(=O)O)CCC2(CO2)C1C1(C)OC1CC=C(C)C` (stereo not drawn): the max response was 0.0729% (inactive).

As to `C=C1CCC[C@]2(C)CC/C(=C(/CO)C(=O)OC)C[C@@H]12`, the max response was 2.53% (inactive).

With `CC(=O)O[C@@H]1CC[C@@]2(C)[C@H](CC[C@@H]3[C@@H]2C[C@H](OC(C)=O)[C@]2(C)[C@@H](C(C)=O)CC[C@@H]32)C1`, the max response was -22.7% (inactive).

`COc1c(CCC(=O)O)cccc1O[C@@H]1O[C@H](CO)[C@@H](O)[C@H](O)[C@H]1O`: the max response is 0.319% (inactive).

`Cc1[nH]c2ccccc2c1CCNC(=O)c1cccs1`: the max response is 0.258% (inactive).

As to `CN1CCN(C2=Nc3ccccc3Nc3ccc(OS(=O)(=O)C(F)(F)F)cc32)CC1`, the result was inactive.

For `COC(=O)C[C@H]1C(C)(C)[C@H](OC(=O)c2ccccc2)C2CC3=C4CC(=O)O[C@@H](c5ccoc5)[C@]4(C)CCC3[C@@]1(C)C2=O` (stereo partly drawn), the max response is 0.65% (inactive).

With `Fc1ccc(N2CCN(CCC3OCCc4ccccc43)CC2)cc1` (stereo not drawn), the max response is -0.639% (inactive).

Take `C=C(C)C1CCC2(C(=O)O)CCC3(C)C(CCC4C5(C)C(C=O)C(O)C(C)(C)C5CCC43C)C12` (stereo not drawn): the max response was 0.383% (inactive).

With `C=C1CC[C@@H]2[C@](C)(CO)[C@H](O)CC[C@@]2(C)[C@@H]1CC(O)C1=CCOC1=O` (stereo partly drawn), the call was inactive.

As to `COc1ccc([C@H](Cc2ccncc2)c2ccccc2)cc1OC1CCCC1`, the max response is -22.8% (inactive).
